Compound activity: PubChem, Sanford-Burnham Center for Chemical Genomics
Sampled rows, rich in hits. Any-hit rate of the full collection: about 4%.
TWEAK Fn14 block: inhibitors of TWEAK-Fn14 interaction signaling. TWEAK-stimulated Fn14 reporter cells, luciferase luminescence, 8 h. inhibition, % at 10 µM. 360,000 tested, 2% active; in the data active means inhibition above about 50%
KKLEB tox: CF airway cell cytotoxicity counter-screen | KKLEB CF airway cells viability, ATPlite luminescence, overnight; stronger effect = lower value; cells stimulated with P. aeruginosa culture filtrate | 360,000 tested, 0.36% active | AID 602141 | activity change (cytotoxicity), % at 5 µM;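 active means corrected activity change at or below -50% at 5 µM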
CF NFkB inh: blocks PAF-induced NF-kB reporter in cystic fibrosis cells | AID 588850 | 360,000 tested, 0.86% active | inhibition, % at 5 µM | KKLEB NF-kB-GFP reporter, GFP fluorescence overnight;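 active means at least 50% inhibition at 5 µM, scaled per plate between neutral and stimulator controls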;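 further: PAF is a Pseudomonas aeruginosa culture filtrate used as stimulus; plate controls were PAF-stimulated DMSO wells for no effect and unstimulated DMSO wells for full effect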
Peg3 prom inh: reduces Peg3 promoter-driven luciferase expression in HeLa | inhibition, % at 20 µM | HeLa PEG-Prom luciferase reporter, luminescence, overnight | 360,000 tested, 1.7% active;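 active means inhibition of at least 50% at 20 µM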
HIF-2a inh: HIF-2a inhibition; inhibition, % at 18.8 µM; 786-0 RCC cells HIF-2a reporter, luciferase luminescence, overnight; 360,000 tested, 0.72% active;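 active means inhibition of the luminescence signal of 40% or more relative to plate controls, in a single-dose primary screen at 18.75 µM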
TROY signal inh: inhibitors of TROY-dependent NF-kB signaling; Q293 LMP1-TROYcd NF-kB luciferase reporter, 4 h; inhibition, % at 10 µM; 360,000 tested, 0.98% active; AID 1347056;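 active means compounds whose plate-normalised and pattern-corrected inhibition of the luciferase reporter signal at the single screening dose is 50% or more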
Numbers without * were called inactive; x = no result shown.

SMILES | TWEAK Fn14 block | KKLEB tox | CF NFkB inh | Peg3 prom inh | HIF-2a inh | TROY signal inh
COc1cc(C(=O)Nc2nc(-c3ccc(Cl)cc3)c(C)s2)ccc1OCC(=O)Nc1ccc(F)cc1 | -24.0 | -58.4* | 47.5 | 34.8 | -3.1 | 35.0
Oc1ccc(-c2csc(-c3cccnc3)n2)c(O)c1 | 53.8* | -9.5 | -17.8 | -174.8 | -244.5 | -29.6
CCOc1ccc2nc(NC(=O)c3ccc(OC)c(S(=O)(=O)N4CCOCC4)c3)sc2c1 | 43.8 | 8.3 | 1.4 | 32.7 | -1.1 | 53.0*
CC(NC(=O)c1ccc(N(C)C)cc1)C(c1cccs1)N1CCN(C)CC1 (stereo not given) | 44.4 | -3.3 | -24.9 | -123.9 | -101.5 | 62.4*
CC(C)=CCc1cc([C@@H]2COc3c(ccc4c3C=CC(C)(C)O4)C2)c(O)cc1O | 63.4* | -6.2 | -8.2 | 83.8* | -3.7 | 10.1
COC(=O)C1=C(C)NC(=O)NC1c1ccc(N2CCC(c3ccccc3)=N2)cc1 (stereo not given) | 40.7 | 5.8 | -7.1 | 6.1 | -10.1 | 51.7*
CCOc1cc(/C=C2\C(=O)ON=C2C)ccc1OCc1ccccc1 | 60.6* | 2.3 | -16.4 | 89.5* | 67.0* | -16.7
COc1ccccc1-c1noc2c1C(=O)N(C(=O)OC(C)(C)C)CC2 | 3.0 | 6.3 | 4.6 | 7.7 | -8.8 | -17.6
O=C(COC(=O)c1cccnc1)Nc1ccccc1 | 1.6 | -1.7 | 2.7 | 16.8 | -3.1 | -7.5
COc1ccc(Nc2ncnc3sc(-c4ccccc4)cc23)cc1OC | 51.3* | -3.0 | 6.4 | -20.6 | -16.7 | 0.7
C[C@H]1C[C@@H]2[C@H]([C@@H](O)C[C@@]3(C)[C@H]2CC[C@]3(O)C(=O)CO)[C@@]2(C)C=CC(=O)C=C12 | -6.1 | 19.7 | 74.0* | -8.6 | 16.9 | 15.9
CCC(=O)c1ccc(OC)c(OC)c1OCc1ccccc1 | -6.8 | -30.2 | 16.7 | -1.0 | 8.7 | 13.9
Cc1ccc2sc(NC(=O)CSc3nc(C)cc(C)c3C#N)nc2c1 | 0.9 | -23.3 | -9.8 | -274.9 | -210.7 | -9.9
O=C(COc1ccc(Cl)cc1)N(Cc1ccccc1)c1nc(-c2ccccc2)cs1 | 0.0 | -2.4 | 2.7 | 54.7* | 12.7 | -19.8
O=C(Cc1ccccc1)N/N=C/c1cc(Br)cc(Br)c1O | 4.2 | -13.4 | 16.9 | 53.7* | 14.1 | 31.8
COCCN1Cc2cc3cc(C)ccc3nc2SC1=Nc1cccc(OC)c1 | 15.6 | -2.1 | 1.7 | -12.8 | -22.9 | -11.4
COc1ccc2[nH]c3c(c2c1)CCN1C(=O)C(CC(=O)NCCC2=CCCCC2)C[C@H](C(=O)N2CCOCC2)[C@@]31C (stereo not given in full) | 6.3 | -0.8 | 3.5 | 12.3 | 11.3 | -1.9
COc1ccccc1NC(=O)c1ccc2[nH]c(C)c(C)c2c1 | -23.4 | -1.3 | -6.6 | -244.4 | -338.9 | -37.9
COc1ccc(C(=O)N/N=C\c2coc3ccc(C)cc3c2=O)cc1 | 54.4* | 1.1 | 37.3 | 2.0 | 9.8 | 18.2
COc1cc2c(cc1NC(=O)CSc1nc3cc(Cl)ccc3s1)oc1ccccc12 | -1.3 | -59.8* | 38.9 | 11.7 | 3.9 | 13.5
COc1cccc(CNS(=O)(=O)c2ccccc2Br)c1OC | -17.2 | -3.0 | 12.2 | -15.8 | -1.5 | -6.4
CCC(C)(C(=O)NC1CCCC1)N(Cc1ccco1)C(=O)c1ccc2c(c1)OCO2 (stereo not given) | -33.8 | -9.3 | -10.1 | 16.2 | -0.1 | 10.0
Cc1cnc(-c2nc3ccccc3n2C(C(=O)NC(C)(C)C)c2ccncc2)cn1 (stereo not given) | x | x | x | x | -162.5 | x
COc1ccc(N2CCN(C(=O)COC(=O)CNC(=O)c3cccc(OC(F)F)c3)CC2)cc1 | 9.9 | 10.4 | -5.8 | 6.7 | -4.9 | 1.7
COc1ccccc1OC(=O)CCN1c2ccccc2Sc2ccccc21 | -11.8 | -3.5 | -6.3 | -21.8 | -6.8 | -16.8
SMILES | TWEAK Fn14 block | KKLEB tox | CF NFkB inh | Peg3 prom inh | HIF-2a inh | TROY signal inh
O=C(Nc1sc2c(c1C(=O)O)CCCCC2)c1cccs1 | 52.9* | 2.7 | -6.3 | -195.3 | -219.3 | 35.9
CCOC(=O)CSC1=NC(=O)/C(=C\c2ccc(OC(C)=O)cc2)S1 | -8.8 | 1.0 | 0.4 | 53.4* | 18.6 | -40.4
Cc1ccc2nc(-c3cccc(Br)c3)c(Cc3ccccn3)n2c1 | 4.2 | -3.9 | -14.5 | -273.0 | -243.8 | -20.8
Cc1ccc(N=Nc2ccc3ccccc3c2O)cc1 | 95.0* | -63.4* | 3.8 | 6.3 | -6.9 | 77.7*
Oc1ccc(Cl)c(CN2CCN(c3ncc(Cc4ccccc4)cn3)CC2)c1 | x | x | x | x | -7.8 | x
Cc1nn(CC(=O)Nc2ccc3c(c2)OCO3)c(C)c1Cl | -15.1 | -2.0 | -20.0 | -86.4 | -61.5 | -18.5
COc1ccc(Cc2nnc(N/N=C/c3ccc(O)cc3)[nH]c2=O)cc1OC | 26.1 | -18.9 | 23.4 | 59.5* | -2.7 | 10.0
N#CC1=C(N)Oc2cc(O)c(C=Nc3ccccc3)cc2C1c1ccccc1 (stereo not given) | -6.8 | 15.8 | 41.4 | -12.4 | 30.7 | -61.9
O=C1C2CC=CCC2C(=O)N1Cc1ccccc1 (stereo not given) | 0.3 | -0.2 | 2.4 | 5.2 | 13.9 | -6.0
COc1ccc(C(=O)Nc2cc(C)nn2-c2cccc(F)c2)cc1OC | 20.0 | 0.6 | -13.6 | 17.5 | 15.9 | -3.3
COc1ccc2oc(C(=O)N3CCN(C(c4ccccc4)c4ccccc4)CC3)c(C)c2c1 | 8.8 | -7.6 | 27.3 | 19.0 | 23.9 | 12.9
O=C(/C=C/c1ccncc1)c1ccc2c(c1)OCCO2 | -5.0 | -15.7 | 10.2 | 105.0* | 3.1 | 29.2
Cc1noc(C)c1CSCC(=O)OCC(=O)Nc1sccc1C#N | -8.1 | 0.3 | 7.3 | 0.6 | 10.6 | 0.3
Cc1ccc(/C=N/NC(=O)c2cccc(S(=O)(=O)N3CCOCC3)c2)o1 | 5.7 | -1.5 | 6.1 | 110.1* | 4.9 | -6.4
O=C(Nc1c(F)cccc1F)c1cnc(N2CCN(c3ccccn3)CC2)c2ccccc12 | 60.1* | -4.6 | -27.3 | 72.5* | -7.7 | 35.7
Cc1cccc(C(=O)NCC(=O)Nc2ccncc2)c1 | 17.0 | -0.6 | 19.8 | 14.3 | -1.0 | -8.9
CN(c1ccc(OCC(=O)Nc2nc3ccccc3s2)cc1)S(=O)(=O)c1ccccc1 | 40.6 | 7.3 | -8.2 | -6.9 | -3.8 | 51.4*
Cc1ccc(C(=O)Nc2nc(-c3ccco3)c(-c3ccco3)s2)o1 | 82.6* | 15.9 | -74.6 | -9.2 | 18.2 | -6.8
CCCN(CCC)C(=O)CSc1nc2ccccc2c(=O)n1CC1COc2ccccc2O1 (stereo not given) | 1.2 | -11.2 | -13.7 | 51.1* | 14.2 | -9.1
